Assay results: PubChem BioAssay (NCATS)
Records with an inconclusive call do not appear. The source made the active and inactive calls. Unless noted, the call rests on the fitted dose curve; in most records, active means well fitted curve in the direction sought with a large enough effect; inconclusive means small, poorly fitted or top-dose-only effect, or another doubt; inactive means no such curve, though single readings can be large; an effect the other way counts as inactive or inconclusive.

Legend:
[1] = target: Glutaminase kidney isoform, mitochondrial (Homo sapiens) (UniProt O94925); experiment: qHTS for Inhibitors of Glutaminase (GLS): LOPAC Validation (AID 624146); further: nearly all actives have a fitted effect of over 60% in size; further: potency means the concentration at half of the fitted maximal effect
Chain of Glutaminase kidney isoform, mitochondrial (Homo sapiens) (O94925 whole entry, looked up, canonical isoform): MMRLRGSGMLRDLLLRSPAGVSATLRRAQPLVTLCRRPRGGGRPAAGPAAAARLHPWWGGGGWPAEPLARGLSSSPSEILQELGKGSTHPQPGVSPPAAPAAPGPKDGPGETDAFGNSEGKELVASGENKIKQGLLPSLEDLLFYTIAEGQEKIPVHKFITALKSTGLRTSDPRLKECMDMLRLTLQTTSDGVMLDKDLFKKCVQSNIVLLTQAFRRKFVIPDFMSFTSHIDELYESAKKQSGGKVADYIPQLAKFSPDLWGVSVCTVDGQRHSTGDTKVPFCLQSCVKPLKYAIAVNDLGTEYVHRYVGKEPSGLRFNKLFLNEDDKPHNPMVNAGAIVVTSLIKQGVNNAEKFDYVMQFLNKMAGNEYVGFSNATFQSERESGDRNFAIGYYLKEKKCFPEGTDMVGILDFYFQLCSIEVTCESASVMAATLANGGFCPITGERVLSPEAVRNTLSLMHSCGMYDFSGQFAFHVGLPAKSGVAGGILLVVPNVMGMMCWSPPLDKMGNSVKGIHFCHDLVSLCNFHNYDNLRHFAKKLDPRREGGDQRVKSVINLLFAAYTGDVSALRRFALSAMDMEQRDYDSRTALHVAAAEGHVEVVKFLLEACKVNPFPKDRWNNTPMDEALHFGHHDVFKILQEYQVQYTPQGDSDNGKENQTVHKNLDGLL
Method in brief: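 hKGA; 45 mM KH2PO4 pH 8.2 + 0.02% Tween-20; cpd via pin tool; 1 mM Gln soln; GluOx/HRP/Amplex Red; RT 30 min; fluor. t0 & final.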

[2] = qHTS of Trypanosoma Brucei Inhibitors: LOPAC Validation (AID 624147)
Method in brief: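 In this concentration-response screen, enzyme-free wells defined baseline while DMSO plates tracked drift. Each reaction combined TbPYK, substrate, compound and 130 uM ADP for 45 min at room temperature. Kinase-Glo Plus luminescence gave the signal.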

[3] = target: Glucagon-like peptide 1 receptor (Homo sapiens) (UniProt P43220); experiment: qHTS of GLP-1 Receptor Agonists: LOPAC Validation (AID 624148);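 further: luminescence from a luciferase reporter switched on by cAMP; higher luminescence signal means agonism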
Chain of Glucagon-like peptide 1 receptor (Homo sapiens) (P43220 whole entry, looked up): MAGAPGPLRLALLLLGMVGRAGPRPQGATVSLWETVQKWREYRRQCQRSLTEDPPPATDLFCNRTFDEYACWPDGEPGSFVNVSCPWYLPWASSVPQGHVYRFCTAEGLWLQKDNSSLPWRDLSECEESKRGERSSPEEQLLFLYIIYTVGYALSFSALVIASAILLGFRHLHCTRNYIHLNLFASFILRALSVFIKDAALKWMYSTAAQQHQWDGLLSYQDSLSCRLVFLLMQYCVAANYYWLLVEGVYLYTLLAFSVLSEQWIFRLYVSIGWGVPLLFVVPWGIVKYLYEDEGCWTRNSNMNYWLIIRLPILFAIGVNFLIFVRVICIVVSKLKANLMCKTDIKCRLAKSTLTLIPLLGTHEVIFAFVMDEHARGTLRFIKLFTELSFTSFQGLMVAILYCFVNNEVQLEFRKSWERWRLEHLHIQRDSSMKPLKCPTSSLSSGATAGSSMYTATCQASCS
Method in brief: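 Agonism scored as increased luciferase luminescence driven by cAMP in HEK293 clones carrying GLP-1R. Cells settled 12 hours, received compound for 4-6 hr at 37 deg C, 5% CO2, and were read after 12 min detection reagent at RT.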

[4] = qHTS of Nrf2 Activators: LOPAC Validation (AID 624149)
Method in brief: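 AREc32_Fluc cells, 1000/well in OPTI-MEM with 5% FBS, grown overnight, then exposed to compounds for 24 hr at 37 deg C, 5% CO2. ARE-driven firefly luciferase read by Steady-Glo luminescence after 30 min at RT.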

[5] = HTS Assay for Allosteric Antagonists of the Human D2 Dopamine Receptor: Hit Validation in HTRF (AID 624455); further: potency means the concentration at half of the fitted maximal effect;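 further: stable D1 dopamine receptor cell line scored for blocking the D1 response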
Method in brief: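 Hit validation in cells stably expressing the D1 dopamine receptor, run in HTRF format. Compounds were tested for their ability to inhibit the D1-mediated response.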

[6] = Cytotoxicity counterscreen for NFkB agonists and antagonists (AID 624476);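 further: cells exposed to compound for 48 hours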
[7] = qHTS Assay for Identification of Small Molecule Agonists for NFkB Signaling Pathway. (AID 624478)
Method in brief: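 NFkB-bla ME-180 cells carry a beta-lactamase reporter. They received compound plus TNF alpha at 10 pM final (its EC50) for 5 h at 37 C. Reporter activity was read as 460/530 nm emission ratio after 2 h LiveBLAzer substrate loading.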

[8] = qHTS Assay for Identification of Small Molecule Antagonists for NFkB Signaling Pathway. (AID 624479; calls by dose curve;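 further: pathway stimulated with TNF alpha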)
[9] = Cell Proliferation Assay against the TMD8 Cell Line (AID 651645); conditions: TMD8 DLBCL cell line proliferation/viability; at 46.1 µM (top of the series);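 further: cells exposed to compound for 48 h before reading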
Method in brief: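 TMD8 cells, 500/well in RPMI with 5% FBS, dosed immediately and grown 48 h at 37 C, 5% CO2. CellTiter-Glo luminescence normalised to DMSO 100% and 9.2 uM bortezomib (final) 0%.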

CO/S(=N\S(=O)(=O)c1ccc(Cl)cc1)c1ccc([N+](=O)[O-])cc1 (configuration not stated)
inactive: Potency [1] | Potency [2] | outcome [3] | outcome [4] | Potency [5]

O=C(c1cc(O)c(O)c([N+](=O)[O-])c1)c1ccccc1F
active: Potency [1] 4.47 µM
inactive: Potency [2] | outcome [3] | outcome [4] | Potency [5]

OC[C@H]1O[C@@H](n2cnc3c(NC4CCCCC4)ncnc32)[C@H](O)[C@@H]1O
inactive: Potency [1] | Potency [2] | outcome [3] | outcome [4] | Potency [5]

COc1cc(C(O)CO)ccc1OS(=O)(=O)O (configuration not stated)
inactive: Potency [1] | Potency [2] | outcome [3] | outcome [4] | Potency [5]

O=C(O)c1cc(=O)c2ccccc2[nH]1
inactive: Potency [1] | Potency [2] | outcome [3] | outcome [4] | Potency [5]

NCCCCC(=O)O
inactive: Potency [1] | Potency [2] | outcome [3] | outcome [4] | Potency [5]

C[N+](C)(CCCCCC[N+](C)(C)CCCN1C(=O)c2cccc3cccc(c23)C1=O)CCCN1C(=O)c2cccc3cccc(c23)C1=O
inactive: Potency [1] | Potency [2] | outcome [3] | outcome [4] | Potency [5]

COC1=C(OC)C(=O)c2ccccc2C1=O
active: Potency [1] 10 µM
inactive: Potency [2] | outcome [3] | outcome [4] | Potency [5]

CCCCCCCCCCCCCCCCCCNC(=O)OCC(COP(=O)([O-])OCC[n+]1ccsc1)OC (configuration not stated)
inactive: Potency [1] | Potency [2] | outcome [3] | outcome [4] | Potency [5]

CCN(CC)c1ncnc2c1ncn2[C@@H]1O[C@H](COP(=O)(O)OP(=O)(O)C(Br)(Br)P(=O)(O)O)[C@@H](O)[C@H]1O
inactive: Potency [1] | Potency [2] | outcome [3] | outcome [4] | Potency [5]

CN(C)C(N)=NCCC[C@H](N)C(=O)O
inactive: Potency [1] | Potency [2] | outcome [3] | outcome [4] | Potency [5]

CN1CC(=O)N/C1=N/C(=O)Nc1cccc(Cl)c1
inactive: Potency [6] | outcome [7] | outcome [8]
105%: viability (% of control) [9]

CC(C)ON([C@@H](C(=O)NO)C(C)C)S(=O)(=O)c1ccc(-c2ccccc2)cc1
inactive: Potency [2] | outcome [3] | outcome [4]

Oc1ccc(C2CNCc3sccc32)cc1O (configuration not stated)
inactive: Potency [2] | outcome [3] | outcome [4]
active: Potency [5] 0.146 µM

S=C(S)OC1CC2CC1C1CCCC21 (configuration not stated)
inactive: Potency [2] | outcome [3] | outcome [4] | Potency [5]

N#C/C(=C\c1ccc(O)c(O)c1)C(=O)NCCCc1ccccc1
inactive: Potency [2] | outcome [3] | outcome [4]

N#C/C(=C\c1ccc(-c2cc(Cl)ccc2Cl)o1)C(=O)Nc1cccc2ncccc12
inactive: Potency [2] | outcome [3] | outcome [4] | Potency [5]

OCC1O[C@H]([S-])[C@H](O)[C@@H](O)[C@@H]1O.[Au+] (some centres not stated)
inactive: Potency [1] | outcome [3]

Cc1ccc(S(=O)(=O)/C=C/C#N)cc1
active: Potency [1] 12.6 µM
inactive: outcome [3] | outcome [4]

CC(=O)/C=C1\C(=O)N(C)c2ccccc21
inactive: Potency [2] | outcome [3] | Potency [5]

O=C1NC(=O)/C(=C/c2ccc(-c3ccc(F)cc3O)o2)S1
inactive: Potency [2] | outcome [3] | Potency [5]

N.N.N.N.N.N.N.N.N.N.N.N.N.N.O.O.[Ru+4].[Ru+5].[Ru+5]
inactive: Potency [1] | outcome [3] | outcome [4]

CCCCCCCCCCCCCCCCCC(=O)NCC(COP(=O)([O-])OCC[N+](C)(C)C)OCC (configuration not stated)
inactive: Potency [2] | outcome [3] | outcome [4] | Potency [5]

CCOC(=O)N1CCN(/[N+]([O-])=N/Oc2ccc([N+](=O)[O-])cc2[N+](=O)[O-])CC1
inactive: Potency [2] | outcome [3] | Potency [5]

CCNC(=O)[C@H]1O[C@@H](n2cnc3c(N)nc(NCCc4ccc(CCC(=O)O)cc4)nc32)[C@H](O)[C@@H]1O
inactive: Potency [2] | outcome [3] | outcome [4]

C[N+](C)(C)CC(=O)[O-]
inactive: Potency [2]

O=C1C(SCCO)=C(SCCO)C(=O)c2ccccc21
inactive: outcome [3] | Potency [5]
active: Potency [1] 10 µM

CN1CCc2cc(O)c(O)cc2C(c2ccccc2)C1 (configuration not stated)
inactive: Potency [2] | outcome [3] | outcome [4]

O=C1NC(O)=NC1(c1ccccc1)c1ccccc1
inactive: Potency [5]

CC(C)(C)c1ccc(S(=O)(=O)/C=C/C#N)cc1
inactive: outcome [3]
active: Potency [1] 7.08 µM

CCCCCCCC/C=C\CCCCCCCC(=O)NCCO
inactive: Potency [2] | outcome [3] | outcome [4] | Potency [5]

N.N.O=C(O)C1(C(=O)O)CCC1.[Pt]
inactive: Potency [1] | outcome [3] | outcome [4]

CC(C)CC(NP(=O)(O)O[C@@H]1O[C@@H](C)[C@H](O)[C@@H](O)[C@H]1O)C(=O)NC(Cc1c[nH]c2ccccc12)C(=O)O (some centres not stated)
inactive: Potency [1] | Potency [2] | outcome [4] | Potency [5]

O=C1/C(=C/c2ccsc2)CC/C1=C\c1cccs1
inactive: Potency [2] | outcome [3] | Potency [5]

O=C(O)CC1CCCc2ccccc2C1O (configuration not stated)
inactive: Potency [2] | outcome [3] | outcome [4] | Potency [5]

N#C/C(=C\c1ccc(O)c(O)c1)C(=O)c1ccc(O)c(O)c1
inactive: Potency [2] | outcome [3] | outcome [4] | Potency [5]

COc1cc2c(CCNC(C)=O)c[nH]c2cc1Cl
inactive: Potency [2] | outcome [3] | outcome [4] | Potency [5]

Nc1nc(Cl)nc2c1ncn2[C@@H]1O[C@H](CO)[C@@H](O)[C@H]1O
inactive: Potency [1] | Potency [2] | outcome [4] | Potency [5]

CN1CCc2cccc3c2C1Cc1ccc(O)c(O)c1-3 (configuration not stated)
inactive: outcome [3] | outcome [4]
active: Potency [1] 4.47 µM

CC(C)NCC(O)COc1cccc2ccccc12 (configuration not stated)
inactive: Potency [1] | outcome [3] | outcome [4] | Potency [5]

CC1OC1P(=O)(O)O (configuration not stated)
inactive: Potency [2] | outcome [3] | outcome [4] | Potency [5]
